Laboratory results published in the supplement of paper PMC6555819.

Columns and labels:
Assay in all cases: PBM binding z-score (relative to random genomic background probes); higher = stronger binding; sequences stand for … in GC…GCGATTGACAGCGTAGAATGAAGG
[1] = tested on: PPARg:RXRa DBDmut IVT, anti-RXR (DBD mutation: RXRa K156A/R161A, NR concentration 270 nM, RXRa partner concentration 90 nM)
In short: (§1)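 On custom Agilent 4×180K arrays, double-stranded probes with 34-nt variable regions carried direct-repeat seeds, single-nucleotide variants, half-site ablations or random human genomic background. Ligand-free nuclear receptor dimers were applied for 1 h, and binding was read with antibodies against each partner (one per run). Binding z-scores come from regression-normalized fluorescence, with the random background probes as reference.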

[2] = tested on: PPARg:RXRa IVT, anti-PPARg (NR concentration 270 nM, RXRa partner concentration 90 nM)
In short: as §1

[3] = tested on: PPARg DBDmut:RXRa IVT, anti-PPARg (DBD mutation: PPARg1 K132A/R137A, NR concentration 270 nM, RXRa partner concentration 90 nM)
In short: as §1

[4] = tested on: PPARg DBDmut IVT, anti-PPARg (DBD mutation: PPARg1 K132A/R137A, NR concentration 270 nM)
In short: as §1

[5] = tested on: PPARg homodimer (NR concentration 180 nM)
In short: as §1

[6] = tested on: PXR:RXRa (NR concentration 270 nM, RXRa partner concentration 90 nM)
In short: as §1

[7] = tested on: PXR homodimer (NR concentration 270 nM)
In short: as §1

[8] = tested on: RARa:RXR (NR concentration 270 nM, RXRa partner concentration 90 nM)
In short: as §1

[9] = tested on: RARa homodimer (NR concentration 270 nM)
In short: as §1

[10] = tested on: RARb:RXRa (NR concentration 270 nM, RXRa partner concentration 90 nM)
In short: as §1

[11] = tested on: RARb homodimer (NR concentration 270 nM)
In short: as §1

[12] = tested on: RARg:RXRa (NR concentration 270 nM, RXRa partner concentration 90 nM)
In short: as §1

[13] = tested on: RARg homodimer (NR concentration 270 nM)
In short: as §1

[14] = tested on: RXRa DBDmut IVT, anti-RXR (DBD mutation: RXRa K156A/R161A, NR concentration 90 nM)
In short: as §1

[15] = tested on: RXRa homodimer (NR concentration 180 nM)
In short: as §1

[16] = tested on: THRa:RXRa (NR concentration 90 nM, RXRa partner concentration 90 nM)
In short: as §1

[17] = tested on: THRa homodimer (NR concentration 90 nM)
In short: as §1

[18] = tested on: VDR:RXRa (NR concentration 270 nM, RXRa partner concentration 90 nM)
In short: as §1

[19] = tested on: VDR homodimer (NR concentration 270 nM)
In short: as §1

| Sequence | PBM binding z-score [1] | PBM binding z-score [2] | PBM binding z-score [3] | PBM binding z-score [4] | PBM binding z-score [5] | PBM binding z-score [6] | PBM binding z-score [7] | PBM binding z-score [8] | PBM binding z-score [9] | PBM binding z-score [10] | PBM binding z-score [11] | PBM binding z-score [12] | PBM binding z-score [13] | PBM binding z-score [14] | PBM binding z-score [15] | PBM binding z-score [16] | PBM binding z-score [17] | PBM binding z-score [18] | PBM binding z-score [19] |
| --- | --- | --- | --- | --- | --- | --- | --- | --- | --- | --- | --- | --- | --- | --- | --- | --- | --- | --- | --- |
| CAAACTAGGTCACCGCAAGGTCAAAGTCCGCATG | 8.65 | 8.87 | 6.76 | 3.92 | 8.41 | 6.08 | 2.22 | 6.85 | 2.14 | 5 | 5.35 | 8.07 | 7.32 | 2.61 | 6.15 | 4.68 | 4.38 | 6.39 | 4.3 |
| CGAACGGGGGCATGAGTTGATAGCAAATGCCGAT | 3.7 | 5.31 | 8.66 | 10 | 2.78 | 3.06 | 1.34 | 2.78 | 0.977 | 2.79 | 1.89 | 3.42 | 3.74 | 3.24 | 2.51 | 3.04 | 1.25 | 3.88 | 3.69 |
| CCTGCTAGGTCAATGGTCAGCTGAAGCAGCTCGC | 4.48 | 4.13 | 0.258 | -0.168 | 1.14 | 0.872 | -0.578 | 1.71 | -0.46 | 3.85 | 3.18 | 3.7 | 4.37 | 1.85 | 2.2 | 2.36 | 0.335 | 0.785 | 0.0523 |
| CCTGCTAGGTCATGGTCAGCTATTCTACAGTATG | 4.23 | 3.4 | -0.449 | -0.223 | 2.13 | 1.28 | -0.498 | 2.3 | -0.317 | 3.95 | 3.14 | 3.88 | 4.48 | 2.05 | 2.65 | 2.93 | 1.28 | 1.52 | 0.248 |
| ACTAGCAGGCCAAGTTTGGGGCACTCAAACAAAG | 0.771 | 0.921 | -0.182 | -0.0456 | -0.843 | -0.333 | -0.763 | 0.00988 | -0.881 | 0.744 | 0.455 | 0.443 | 0.463 | -0.0962 | -0.356 | 0.348 | -0.409 | -0.558 | -0.166 |
| CCTTACGGGTCACTGACAGGTTATAGTATTTGGA | 3.44 | 3.9 | 0.845 | 0.452 | 2.3 | 3.46 | 0.317 | 4.47 | 0.728 | 3.93 | 3.11 | 5.61 | 4.34 | 1.85 | 5.18 | 3.04 | 0.562 | 3.85 | 1.17 |
| TATTGTAGATCAGCAGGTTAAGAAAGCTGGCCAA | -0.472 | 0.909 | 0.264 | -0.14 | -0.31 | -0.184 | -0.219 | -0.00412 | -0.421 | -0.104 | -0.28 | -0.0508 | 0.00581 | -1.23 | 0.171 | 0.0661 | -0.952 | 0.112 | -0.39 |
| CTAACGAGGGCATGAGTTGATAGCAAATGCCGAT | 3.84 | 2.56 | 0.128 | 0.129 | 0.262 | 0.639 | 0.123 | 0.588 | 0.359 | 2.01 | 0.671 | 1.31 | 1.61 | 2.41 | 1.06 | 1.2 | 0.0031 | 1.4 | 1.43 |
| ATCGAAAGGTCGAAGGCGAGTATACCCACCCGAA | -0.0271 | 1.19 | 0.286 | 0.268 | 1.03 | 2.14 | -0.132 | 2.87 | 0.519 | 3.57 | 2.23 | 3.79 | 3.68 | 0.777 | 3.64 | 1.75 | -0.359 | 2.22 | 0.879 |
| CGTCCAAGGTCAGGGAGGTCAGTGAATGCCGAGT | 2.94 | 3.53 | -0.257 | -1.31 | 4.71 | 6.02 | 10.3 | 5.53 | 2.15 | 5.33 | 5.45 | 6.54 | 7.67 | 2.48 | 6.37 | 4.58 | 3.43 | 7.3 | 5.37 |
| CCTACTGTGCCAAAGGTCATTGATTCCAATGCTC | 5.24 | 5.97 | 0.578 | 0.496 | 4.4 | 5.42 | 2.77 | 5.77 | 2.56 | 4.63 | 4.59 | 5.61 | 5.21 | 2.09 | 6.46 | 3.46 | 1.72 | 5.13 | 3.37 |
| CGTCAAAGTTCAACAAAGGTAACGTAAAGCACGC | 0.464 | 2.37 | 1.21 | 0.778 | 3.04 | 5.18 | 3.03 | 4.08 | 1.53 | 5.32 | 4.37 | 5.63 | 6.4 | 4.53 | 4.82 | 4.66 | 0.367 | 4.46 | 3.16 |
| AGAATGAGGTTAAAATCAGGGAAACAGAATACAT | 2.34 | 2.5 | 0.82 | 1.18 | 0.858 | 1.17 | 0.655 | 1.9 | 0.961 | 1.59 | 0.545 | 1.94 | 1.31 | 1.51 | 2.62 | 2.4 | 0.43 | 1.33 | 0.808 |
| CCTACTGGGCCAAAGCTCATTGATTCCAATGCTC | 4.44 | 3.69 | -0.419 | -0.625 | -0.0929 | -0.568 | -0.291 | -0.318 | -0.841 | -0.251 | -0.417 | -0.161 | -0.172 | -0.0907 | -0.521 | -0.58 | -0.358 | -0.593 | -0.874 |
| CCTACTGGGCCATCAGGTCATGGATATCAACGTT | 4.54 | 5.33 | 1.99 | 0.266 | 1.85 | 1.58 | 0.00422 | 2.45 | -0.165 | 2.31 | 2.95 | 2.25 | 2.22 | -0.124 | 1.66 | 3.47 | 3.47 | 1.54 | 0.959 |
